Screens: PubChem, National Center for Advancing Translational Sciences (NCATS)
Peg3 imprint = genomic imprint erasure induction; mouse ES Peg3-LacZ reporter, beta-gal luminescence, 40 h; Potency, µM (top dose mostly 60.7 µM), without a hit: at the highest dose activity change, positive = activation, most hits filed as activators; 110,000 tested, 0.02% active; also: potency is read from the fitted curve at half-maximal effect
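Gelatin-coated wells received 300 freshly trypsinized female ES cells with a Peg3LacZ-Neo reporter on the maternal allele, then incubated 40 hours at 37C. BetaGlo was added for 5 minutes at room temperature before a single luminescence read.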
Epigenetic mod = epigenetic GFP locus derepression in mouse cells | Potency, µM (top dose mostly 46.1 µM), for inactives: at the top dose GFP derepression (activation) | 68,000 tested, 0.09% active | mouse C127i GFP locus derepression, cytometry, 30 h | AID 597; also: % of control where 0% means no effect
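Read-out is the number of GFP-positive cells, scored as fluorescent objects 20 to 120 um wide, reflecting derepression of a silenced CMV-GFP reporter in murine C127i cells after 30 h compound exposure at 37 C.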
p53ts 39C tox = kills p53ts cells at the nonpermissive temperature. H1299-p53A138V viability at 39C, ATP luminescence, 24 h. Potency, µM (top dose mostly 46.1 µM), for the others: at the highest dose activity change, negative = cell killing, actives largely listed as cytotoxic. 130,000 tested, 1.5% active. AID 902; also: potency is read from the fitted curve at half-maximal effect; % is scaled to controls: 0 for no effect and ±100 for the full control effect; nearly all actives have a fitted effect of over 55% in size
UbGFP stabilizer = ubiquitin-GFP accumulation via proteasome inhibition; Ubiquitin-GFP reporter cells, proteasome inhibition, GFP fluorescence; response scale: untreated = 0%, 10 µM MG-132 = 100%; Potency, µM (highest dose often 45.9 µM), for the others: at the top dose activation (GFP accumulation), most hits filed as activators; 67,000 tested, under 10 active; AID 526; active = well fitted activation curve with a large enough effect, not every such curve was filed as active; inconclusive = small, poorly fitted or top-dose-only effect, or another doubt; inactive = no such curve, though single readings can be large or run the other way; also: potency is read from the fitted curve at half-maximal effect
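Proteasome blockade was scored as a rise in GFP-expressing U2OS cells carrying a ubiquitin(G76V)-GFP construct, imaged after 4 hr compound treatment at 37 °C across a 46 uM–2.9 nM series.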
p53ts 32C tox = cytotoxicity in p53ts cells at permissive temperature; Potency, µM (top dose mostly 46.1 µM), for inactives: top-dose activity change, negative = cytotoxicity, usual class: cytotoxic; H1299-p53A138V at 32C, ATP luminescence viability, 24 h; 130,000 tested, 0.93% active;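 also: potency is read from the fitted curve at half-maximal effect; 0% = DMSO and -100% = full killing by reference compound; nearly all actives have a fitted effect of over 55% in size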
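Cells: H1299 p53ts (A138V), 600/well, pre-incubated 16–30 h at 37C. Cpd up to 46 uM, 24 h, 32C. Readout: ATPlite luminescence, 20 min RT. Normalization: DMSO vs tamoxifen 100 uM. AC50 by Hill equation.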
HBB splicing = modulators of hemoglobin beta chain splicing; HBB splicing reporter cell assay, activation; EGFP reporter with mutant IVS2-654 intron; response scale: normalised to 500 nM splice-correcting PNA; Potency, µM (titrated, usually from 46.1 µM), inactives show at the highest dose activation, most hits filed as activators; 65,000 tested, 0.06% active; also: potency is read from the fitted curve at half-maximal effect; 0% is about no effect
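Compounds were applied for 2 days to HeLa EGFP-654 cells, 500/well in Optimem with 2% FCS. The reporter's EGFP is disrupted by mis-splicing of beta-globin intron IVS2-654. Readout: summed well GFP fluorescence from 488 nm laser scanning; reference was 500 nM antisense […] 654 PNA.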
* = called active by the depositor; ? = inconclusive; · = no result given; ! = not confirmed by another sample; [ ] = another dose, or the depositor's remark. This is a sample that favours compounds with a hit; in the whole collection about 1.6% have one here. Unless noted, calls follow the shape of the dose curve; as a rule, active = well fitted curve in the direction sought with a large enough effect; inconclusive = small, poorly fitted or top-dose-only effect, or another doubt; inactive = no such curve, though single readings can be large; an effect the other way counts as inactive or inconclusive.

SMILES	Peg3 imprint	Epigenetic mod	p53ts 39C tox	UbGFP stabilizer	p53ts 32C tox	HBB splicing
COc1ccc(C(=O)Nc2nc3n(n2)C(c2ccc(F)cc2)C=C(c2ccc(Cl)cc2)N3)cc1 (stereo not given)	-12%[10.9 µM]	·	-7%	·	-4%	·
Cc1ccc(C)c(Nc2nn3c(=O)c4ccc(C(=O)NCCc5ccccc5)cc4nc3s2)c1	23%[10.9 µM]	·	3.2µM*	·	-6%	·
NCCc1ccc(O)c(O)c1	-41%	2%	?	-5%	13µM*!	0%
COc1ccc(OC)c(NC(=O)c2nc(S(=O)(=O)Cc3ccc(F)cc3)ncc2Cl)c1	-35%[10.9 µM]	·	10µM*	·	?	·
Oc1ccc(NCc2ccccc2OCc2ccccc2Cl)cc1	-9%[10.9 µM]	·	-7%	·	0%	·
CCOc1ccc(-c2oc3cc(Cl)ccc3c(=O)c2O)cc1OC	6%[10.9 µM]	·	7.9µM*	·	-15%	·
c1ccc(-n2c(-c3ccncc3)nnc2N2CCOCC2)cc1	-7%	5%	-3%	4%	5%	0%[57.5 µM]
O=C(Nc1ccc(C(=O)N2CCCCC2)cc1)c1nsc2ccccc12	-69%[10.9 µM]	·	3.2µM*	·	3.2µM*	·
CC1CCN(C(=O)COC(=O)c2n[nH]c3ccccc23)CC1	-42%	-1%	10µM*	1%	?	-5%
O=C(Nc1ccc(Cl)cc1)N1CCC(c2ccccc2)C1 (stereo not given)	-18%[10.9 µM]	·	13µM*	·	?	·
Cc1ccc(C)c(CN2C(=O)C(=O)c3ccccc32)c1	-22%[10.9 µM]	·	-22%	·	15%	·
COc1cc(NC(=O)CCS(=O)(=O)c2nc(-c3cccs3)cc(C(F)(F)F)n2)cc(OC)c1OC	-8%[10.9 µM]	·	13µM*	·	-19%	·
Cc1cccc(N2CCN(S(=O)(=O)c3cc(C(=O)Nc4ccccc4Cl)ccc3F)CC2)c1C	-15%[10.9 µM]	·	?	·	10%	·
COc1ccc(C(=O)NC(c2ccccc2Cl)c2cc(Cl)c3cccnc3c2O)cc1 (stereo not given)	-21%[10.9 µM]	·	2.5µM*	·	-9%	·
Cc1ccc(N2CCN(S(=O)(=O)c3nnc(NC(=O)c4ccc(C(C)C)cc4)s3)CC2)cc1	-6%[10.9 µM]	·	5%	·	4%	·
CSc1ccc(CCNC(=O)C(C)n2nc(C)c3sc4ccccc4c3c2=O)cc1 (stereo not given)	-34%[10.9 µM]	·	10µM*	·	10µM*	·
c1ccc2nc(-c3nc4ccccc4[nH]3)ccc2c1	-94%	6%	2µM*	0%	3.2µM*	0%[57.5 µM]
COc1ccccc1C(=O)Nc1ccc2c(c1)nc(CCNC(C)=O)n2C	-13%	0%	13µM*	2%	13µM*	-1%
CCCCN1C(C(=O)c2ccccc2)=C(OC(=O)CC)c2ccccc2S1(=O)=O	-24%[10.9 µM]	·	16µM*	·	-21%	·
CCCCNc1ncnc2c1cnn2-c1ccccc1	-16%	13%	?	-5%	?	-2%
CC(=O)Nc1ccc(NC(=O)CCc2c(C)nc3c(c(C)nn3-c3ccc(C)cc3)c2C)cc1	11%[10.9 µM]	·	7.9µM*	·	-7%	·
O=C(/C=C/N1CCOCC1)c1coc2ccccc12	·	·	?	·	16µM*	·
C#CCn1c(/C=C/c2ccc(Cl)cc2)nc2ccccc21	-26%[10.9 µM]	·	3.2µM*	·	4µM*	·
Cc1cccc(N2C(=O)c3cccc4c(N(C)CCO)ccc(c34)C2=O)c1	-11%	0%	31%	-4%[9.17 µM]	-7%	20µM*
Cc1ccc(NS(=O)(=O)c2ccc3[nH]c4c(c3c2)CCCCCC4)cc1	-7%[10.9 µM]	·	?	·	-3%	·
SMILES	Peg3 imprint	Epigenetic mod	p53ts 39C tox	UbGFP stabilizer	p53ts 32C tox	HBB splicing
CCOC(=O)c1cc(-c2ccc(N)cc2)sc1N	-10%	1%	-18%	-4%	-17%	0%[0.369 µM]
CCN(CC)C(=O)NC1CC2CCCC(C1)N2Cc1ccccc1 (stereo not given)	-10%	-1%	-9%	-3%	2%	·
CCOC(=O)c1ccc(NC(=O)c2nsc3ccccc23)cc1	-47%[10.9 µM]	·	13µM*	·	?	·
N#CCC(=O)NCC1(c2ccccc2)CCCC1	?	-4%	15%	-4%	3%	0%
COc1ccc(CCNC(=O)C(C)n2nc(C)c3sc4ccccc4c3c2=O)cc1OC (stereo not given)	-11%[10.9 µM]	·	?	·	-15%	·
C=Cc1ccc(Cn2c(C(=O)O)c(CNCc3ccccc3)c3ccc(C)cc32)cc1	3%[10.9 µM]	·	16µM*	·	?	·
CCc1ccc(NC(=O)c2cc(C)nn2-c2ccccc2)cc1	-10%[10.9 µM]	·	-21%	·	27%	·
COc1ccc(-c2nn3c(-c4ccccc4C)nnc3c3ccccc23)cc1	5%[10.9 µM]	·	10µM*	·	25%	·
COc1ccc(C(=O)Nc2ccc(-c3nc4ncccc4o3)cc2)cc1	-11%[10.9 µM]	·	23%	·	1%	·
Cc1cc(NC(=O)c2ccco2)cc(-c2nc3ccccc3o2)c1O	-22%[10.9 µM]	·	10%	·	-2%	·
c1ccc(OCc2nc3ccccc3[nH]2)cc1	-84%	0%	?	6%	?	-1%
CCn1c(C)nc2cc(-c3nc4n(n3)Cc3ccccc3-4)ccc21	-97%	0%	0.4µM*	-6%	0.32µM*	0%[57.5 µM]
COc1cc(-c2cc(C(=O)N3CCN(c4ccccn4)CC3)c3ccccc3n2)cc(OC)c1OC	-11%	1%	-9%	19%	14%	-1%
CCOc1ccc(OCC)c(-n2cnnn2)c1	0%[10.9 µM]	·	3%	·	5%	·
COc1ccc(Cl)cc1N(C)C(=O)Cc1noc2ccc(C)cc12	-8%[10.9 µM]	·	-17%	·	11%	·
COc1cc(-c2cc(=O)c3ccccc3o2)ccc1O	-58%	0%[9.22 µM]	-18%	-1%	-14%	·
COc1ccc(-c2c3c([nH]c(=S)c2C#N)CCC3)cc1	·	-3%[20.6 µM]	·	·	·	·
O=C(Nc1ccc(F)cc1)N1CCN(C(=O)c2nsc3ccccc23)CC1	-4%[10.9 µM]	·	5%	·	-1%	·
Cc1ccc(S(=O)(=O)c2c(C)nn(C(C)(C)C)c2OC(=O)c2ccc(Br)o2)cc1	-25%	4%	-21%	-2%	10µM*	0%
CCCC(=O)Nc1cccc(-c2nc3ccccc3o2)c1	-14%	-2%	5%	1%	2%	1%
O=C(Cn1ncc2c3ccccc3n(Cc3cccc(Cl)c3)c2c1=O)NCCCc1ccccc1	?	·	-13%	·	1%	·
CNC(=O)CCc1nc(-c2ccc(C(C)(C)C)cc2)no1	-26%	0%	?	4%	13µM*	-1%[1.84 µM]
COc1ccccc1C(=O)Nc1ccc2c(c1)OCCO2	·	0%	16µM*	2%	16µM*	·
